Assay results reported in the supplement of paper PMC10849652.
Targets with a hit are over-represented here; the source holds about 8,800 in all. About 0.5% of all pairs of compound and target were hits.

What was measured:
Experiment in all cases: log2 fold change, soluble protein after heating vs DMSO (PISA); higher = thermal stabilisation; K562 lysate, 10 uM; active = over 0.2 and 3.5 SD of the protein, either way, in both replicates (recomputed)
ibrutinib = compound: C=CC(=O)N1CCC[C@@H](n2nc(-c3ccc(Oc4ccccc4)cc3)c3c(N)ncnc32)C1 [ibrutinib]
In short: (§1)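 Following dounce homogenisation of K562 pellets in PBS pH 7.4 with 1 mM MgCl2, crude extract at 1 mg/mL protein was incubated for 30 min with 10 μM compound. Aliquots were then heated for 3 min over 48°C-58°C and pooled, NP-40 was added to 0.5% at 4°C, and soluble protein was recovered as the supernatant at 21,000xg for 90 min. Channel-sum-equalised TMTpro 16plex LC-MS/MS quantified this protein. Each value, from duplicates, is a log-two fold change in thermal stability relative to solvent controls.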

[1] = compound: CC(=O)c1cnc2ccc(-c3cc(Cl)c(O)c(Cl)c3)nc2c1N[C@H]1CC[C@H](CN(C)C)CC1
In short: as §1

ralimetinib = compound: CC(C)(C)Cn1c(N)nc2ccc(-c3[nH]c(C(C)(C)C)nc3-c3ccc(F)cc3)nc21 [ralimetinib]
In short: as §1

[2] = compound: CC(C)(O)CC(=O)NCCn1ccc2ncnc(Nc3ccc(Oc4cccc(C(F)(F)F)c4)c(Cl)c3)c21
In short: as §1

[3] = compound: CC(C)C1=C2N=C(C=C(N2N=C1)NCC3=CC=CC=C3)NCCCCCCN
In short: as §1

[4] = compound: CC1=C(C(CC(=O)N1)C2=CC=C(C=C2)C(F)(F)F)C(=O)NC3=C(C=C4C(=C3)C=NN4)F
In short: as §1

[5] = compound: CC1=C(C2=C(C=C1)C(=O)C3=CC=CC=C3N2CCCN)C
In short: as §1

[6] = compound: CC1=C(C=C(C=C1)NC(=O)C2=CC(=CC=C2)C(C)(C)C#N)NC3=CC4=C(C=C3)N=CN(C4=O)C
In short: as §1

[7] = compound: CC1=C(C=C(C=C1)NC(=O)C2=CC(=CC=C2)N(C)C)NC(=O)C3=CC=C(C=C3)O
In short: as §1

[8] = compound: CC1=CC=C(C=C1)SC2=C3C=C(SC3=CN=C2)C(=O)N
In short: as §1

vemurafenib = compound: CCCS(=O)(=O)Nc1ccc(F)c(C(=O)c2c[nH]c3ncc(-c4ccc(Cl)cc4)cc23)c1F [vemurafenib]
In short: as §1

[9] = compound: CCCS(=O)(=O)Nc1ccc(F)c(C(=O)c2c[nH]c3ncc(Cl)cc23)c1F
In short: as §1

barasertib = compound: CCN(CCCOc1ccc2c(Nc3cc(CC(=O)Nc4cccc(F)c4)[nH]n3)ncnc2c1)CCOP(=O)(O)O [barasertib]
In short: as §1

[10] = compound: CC[C@@H]1C(=O)N(C)c2cnc(Nc3ccc(C(=O)NC4CCN(C)CC4)cc3OC)nc2N1C1CCCC1
In short: as §1

volasertib = compound: CC[C@@H]1C(=O)N(C)c2cnc(Nc3ccc(C(=O)N[C@H]4CC[C@H](N5CCN(CC6CC6)CC5)CC4)cc3OC)nc2N1C(C)C [volasertib]
In short: as §1

[11] = compound: CCn1c(C(=O)N(C2CC2)C2CC2)cc2c3c(ncn3C)c(Nc3cc(C)n(C)n3)nc21
In short: as §1

[12] = compound: CCn1cc(-c2ccnc3[nH]c(-c4cccc(CN(C)C)c4)cc23)c(-c2ccc(NC(=O)N(C)C)cc2)n1
In short: as §1

[13] = compound: CN1CCC(CNc2ccc3ncc(-c4cccc(OC(F)(F)F)c4)n3n2)CC1
In short: as §1

saracatinib = compound: CN1CCN(CCOc2cc(OC3CCOCC3)c3c(Nc4c(Cl)ccc5c4OCO5)ncnc3c2)CC1 [saracatinib]
In short: as §1

sotrastaurin = compound: CN1CCN(c2nc(C3=C(c4c[nH]c5ccccc45)C(=O)NC3=O)c3ccccc3n2)CC1 [sotrastaurin]
In short: as §1

Measured: log2 fold change

ARAF (UniProt P10398)
inactive: ibrutinib 0.071 | [1] -0.012 | ralimetinib 0.029 | [2] -0.01 | [3] 0.058 | [4] -0.007 | [5] 0.004 | [6] 0.004 | [7] 0.041 | [8] 0.003 | [9] 0.058 | barasertib 0.015 | [10] -0.069 | volasertib -0.038 | [11] -0.015 | [12] 0.042 | [13] 0 | saracatinib 0.005 | sotrastaurin 0.002
active: vemurafenib 0.411

ARGLU1 (UniProt Q9NWB6)
inactive: ibrutinib 0.027 | [1] -0.034 | ralimetinib -0.027 | [2] 0.015 | [3] 0.005 | [4] -0.008 | [5] 0.026 | [6] -0.027 | [7] -0.022 | [8] 0.019 | vemurafenib -0.013 | [9] 0.027 | barasertib -0.043 | [10] 0.001 | volasertib 0.027 | [11] -0.035 | [12] 0.073 | [13] -0.02 | saracatinib 0.047 | sotrastaurin -0.019

ACACA isoform 4 (UniProt Q13085)
inactive: ibrutinib 0.038 | [1] 0.021 | ralimetinib 0.041 | [2] 0.013 | [3] 0.01 | [4] -0.027 | [5] -0.002 | [6] 0.021 | [7] 0.048 | [8] 0.035 | vemurafenib 0.014 | [9] 0.024 | barasertib 0.043 | [10] -0.062 | volasertib -0.085 | [11] 0.056 | [12] -0.025 | [13] -0.067 | saracatinib 0.001 | sotrastaurin 0.011

AK1 (UniProt P00568)
Chain of UniProt P00568 (P00568 whole entry, looked up): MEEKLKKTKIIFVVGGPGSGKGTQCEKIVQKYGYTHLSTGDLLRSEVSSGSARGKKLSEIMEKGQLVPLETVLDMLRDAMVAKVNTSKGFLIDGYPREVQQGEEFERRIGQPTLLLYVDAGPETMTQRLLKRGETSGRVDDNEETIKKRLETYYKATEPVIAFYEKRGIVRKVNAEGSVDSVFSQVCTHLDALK
inactive: ibrutinib -0.001 | [1] 0.006 | ralimetinib 0.006 | [2] -0.021 | [3] -0.029 | [4] -0.008 | [5] 0.043 | [6] -0.024 | [7] -0.002 | [8] 0.009 | vemurafenib 0.01 | [9] -0.036 | barasertib -0.012 | [10] -0.027 | volasertib 0.021 | [11] 0.017 | [13] -0.135 | saracatinib -0.012 | sotrastaurin -0.024
active: [12] 0.332

AKR1C2 (UniProt P52895)
active: [12] -0.369
inactive: ibrutinib 0.031 | [1] 0.021 | ralimetinib -0.043 | [2] -0.035 | [3] 0.025 | [4] -0.025 | [5] 0.038 | [6] -0.013 | [7] 0.018 | [8] 0.019 | vemurafenib 0.001 | [9] 0.018 | barasertib -0.008 | [10] 0.008 | volasertib -0.018 | [11] -0.043 | [13] 0.148 | saracatinib 0.062 | sotrastaurin 0.006

AHCYL1 (UniProt O43865)
Chain of UniProt O43865 (O43865 whole entry, looked up): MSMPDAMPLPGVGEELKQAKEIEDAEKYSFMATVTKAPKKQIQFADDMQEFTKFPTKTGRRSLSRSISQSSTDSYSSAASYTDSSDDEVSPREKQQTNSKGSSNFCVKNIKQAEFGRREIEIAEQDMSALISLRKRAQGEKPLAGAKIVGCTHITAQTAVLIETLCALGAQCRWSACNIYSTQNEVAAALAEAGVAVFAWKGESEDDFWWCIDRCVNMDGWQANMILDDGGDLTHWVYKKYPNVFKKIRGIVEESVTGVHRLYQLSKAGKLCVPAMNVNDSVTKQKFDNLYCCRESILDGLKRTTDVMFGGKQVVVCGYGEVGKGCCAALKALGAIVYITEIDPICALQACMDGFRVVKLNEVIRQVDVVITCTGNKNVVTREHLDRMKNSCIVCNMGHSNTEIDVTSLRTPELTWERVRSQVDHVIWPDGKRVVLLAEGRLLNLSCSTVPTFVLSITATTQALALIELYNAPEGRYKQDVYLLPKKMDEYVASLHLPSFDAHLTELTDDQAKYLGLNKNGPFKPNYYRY
inactive: ibrutinib 0.014 | [1] -0.02 | ralimetinib -0.004 | [2] 0.022 | [3] 0.003 | [4] 0.016 | [5] -0.065 | [6] -0.028 | [7] 0.009 | [8] 0.021 | vemurafenib 0.018 | [9] 0.021 | barasertib -0.001 | [10] 0.001 | volasertib -0.073 | [11] -0.021 | [12] -0.055 | [13] -0.012 | saracatinib -0.021 | sotrastaurin 0.006

ABI1 isoform 9 (UniProt Q8IZP0)
Chain of UniProt Q8IZP0 (Q8IZP0 whole entry, looked up): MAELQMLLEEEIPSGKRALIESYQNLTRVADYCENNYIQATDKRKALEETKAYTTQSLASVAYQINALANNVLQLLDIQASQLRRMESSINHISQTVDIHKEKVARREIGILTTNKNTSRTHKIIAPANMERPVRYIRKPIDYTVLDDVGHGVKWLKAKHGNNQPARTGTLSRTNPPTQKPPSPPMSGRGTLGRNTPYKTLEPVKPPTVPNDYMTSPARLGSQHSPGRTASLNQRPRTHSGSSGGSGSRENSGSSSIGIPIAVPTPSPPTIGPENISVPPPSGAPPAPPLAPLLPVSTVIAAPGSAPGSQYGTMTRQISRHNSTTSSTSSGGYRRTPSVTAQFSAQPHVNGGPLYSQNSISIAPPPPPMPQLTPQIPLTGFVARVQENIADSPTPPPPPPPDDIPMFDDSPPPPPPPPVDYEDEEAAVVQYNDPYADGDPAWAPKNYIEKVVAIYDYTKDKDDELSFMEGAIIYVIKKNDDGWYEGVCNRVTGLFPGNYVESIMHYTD
inactive: ibrutinib 0.034 | [1] 0.023 | ralimetinib -0.031 | [2] -0.005 | [3] 0.031 | [4] -0.02 | [5] -0.008 | [6] 0.024 | [7] -0.012 | [8] 0.003 | vemurafenib -0.021 | [9] 0.005 | barasertib -0.01 | [10] 0.052 | volasertib -0.038 | [11] -0.001 | [12] -0.116 | [13] 0.217 | saracatinib -0.029 | sotrastaurin -0.019

ABHD17A isoform 2 (UniProt Q96GS6)
Chain of UniProt Q96GS6 (Q96GS6 whole entry, looked up): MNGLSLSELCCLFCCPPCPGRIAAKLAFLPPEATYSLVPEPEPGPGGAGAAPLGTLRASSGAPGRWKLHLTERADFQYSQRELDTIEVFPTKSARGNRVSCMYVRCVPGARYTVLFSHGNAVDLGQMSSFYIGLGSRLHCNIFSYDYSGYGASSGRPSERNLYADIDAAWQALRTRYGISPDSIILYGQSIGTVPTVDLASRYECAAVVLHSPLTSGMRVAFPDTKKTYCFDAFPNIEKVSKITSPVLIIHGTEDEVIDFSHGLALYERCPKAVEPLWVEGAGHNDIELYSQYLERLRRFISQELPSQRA
inactive: ibrutinib -0.03 | [1] 0.011 | ralimetinib 0.039 | [2] -0.035 | [3] 0.032 | [4] -0.042 | [5] -0.065 | [6] -0.023 | [7] -0.097 | [8] -0.098 | vemurafenib -0.007 | [9] -0.08 | barasertib 0.007 | [10] 0.036 | volasertib 0.012 | [11] 0.022 | [12] 0.001 | [13] 0.013 | saracatinib -0.027 | sotrastaurin -0.05

ANXA1 (UniProt P04083)
Chain of UniProt P04083 (P04083 whole entry, looked up): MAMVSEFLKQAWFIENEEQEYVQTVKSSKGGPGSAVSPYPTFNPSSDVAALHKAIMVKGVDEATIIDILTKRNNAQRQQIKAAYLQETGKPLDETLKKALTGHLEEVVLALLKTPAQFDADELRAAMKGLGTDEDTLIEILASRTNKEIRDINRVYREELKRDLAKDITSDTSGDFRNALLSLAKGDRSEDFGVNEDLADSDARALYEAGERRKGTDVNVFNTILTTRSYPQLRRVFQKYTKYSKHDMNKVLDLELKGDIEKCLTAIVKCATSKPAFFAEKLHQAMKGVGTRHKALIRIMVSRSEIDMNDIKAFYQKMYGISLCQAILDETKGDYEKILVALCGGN
inactive: ibrutinib -0.001 | [1] 0.007 | ralimetinib -0.003 | [2] 0.007 | [3] 0.005 | [4] -0.01 | [5] 0.03 | [6] -0.024 | [7] 0.025 | [8] -0.003 | vemurafenib -0.007 | [9] -0.027 | barasertib -0.038 | [10] -0.022 | volasertib -0.011 | [11] 0.008 | [12] 0.028 | [13] 0.049 | saracatinib -0.019 | sotrastaurin 0.017

AKAP11 (UniProt Q9UKA4)
Chain of UniProt Q9UKA4 (Q9UKA4 whole entry, looked up): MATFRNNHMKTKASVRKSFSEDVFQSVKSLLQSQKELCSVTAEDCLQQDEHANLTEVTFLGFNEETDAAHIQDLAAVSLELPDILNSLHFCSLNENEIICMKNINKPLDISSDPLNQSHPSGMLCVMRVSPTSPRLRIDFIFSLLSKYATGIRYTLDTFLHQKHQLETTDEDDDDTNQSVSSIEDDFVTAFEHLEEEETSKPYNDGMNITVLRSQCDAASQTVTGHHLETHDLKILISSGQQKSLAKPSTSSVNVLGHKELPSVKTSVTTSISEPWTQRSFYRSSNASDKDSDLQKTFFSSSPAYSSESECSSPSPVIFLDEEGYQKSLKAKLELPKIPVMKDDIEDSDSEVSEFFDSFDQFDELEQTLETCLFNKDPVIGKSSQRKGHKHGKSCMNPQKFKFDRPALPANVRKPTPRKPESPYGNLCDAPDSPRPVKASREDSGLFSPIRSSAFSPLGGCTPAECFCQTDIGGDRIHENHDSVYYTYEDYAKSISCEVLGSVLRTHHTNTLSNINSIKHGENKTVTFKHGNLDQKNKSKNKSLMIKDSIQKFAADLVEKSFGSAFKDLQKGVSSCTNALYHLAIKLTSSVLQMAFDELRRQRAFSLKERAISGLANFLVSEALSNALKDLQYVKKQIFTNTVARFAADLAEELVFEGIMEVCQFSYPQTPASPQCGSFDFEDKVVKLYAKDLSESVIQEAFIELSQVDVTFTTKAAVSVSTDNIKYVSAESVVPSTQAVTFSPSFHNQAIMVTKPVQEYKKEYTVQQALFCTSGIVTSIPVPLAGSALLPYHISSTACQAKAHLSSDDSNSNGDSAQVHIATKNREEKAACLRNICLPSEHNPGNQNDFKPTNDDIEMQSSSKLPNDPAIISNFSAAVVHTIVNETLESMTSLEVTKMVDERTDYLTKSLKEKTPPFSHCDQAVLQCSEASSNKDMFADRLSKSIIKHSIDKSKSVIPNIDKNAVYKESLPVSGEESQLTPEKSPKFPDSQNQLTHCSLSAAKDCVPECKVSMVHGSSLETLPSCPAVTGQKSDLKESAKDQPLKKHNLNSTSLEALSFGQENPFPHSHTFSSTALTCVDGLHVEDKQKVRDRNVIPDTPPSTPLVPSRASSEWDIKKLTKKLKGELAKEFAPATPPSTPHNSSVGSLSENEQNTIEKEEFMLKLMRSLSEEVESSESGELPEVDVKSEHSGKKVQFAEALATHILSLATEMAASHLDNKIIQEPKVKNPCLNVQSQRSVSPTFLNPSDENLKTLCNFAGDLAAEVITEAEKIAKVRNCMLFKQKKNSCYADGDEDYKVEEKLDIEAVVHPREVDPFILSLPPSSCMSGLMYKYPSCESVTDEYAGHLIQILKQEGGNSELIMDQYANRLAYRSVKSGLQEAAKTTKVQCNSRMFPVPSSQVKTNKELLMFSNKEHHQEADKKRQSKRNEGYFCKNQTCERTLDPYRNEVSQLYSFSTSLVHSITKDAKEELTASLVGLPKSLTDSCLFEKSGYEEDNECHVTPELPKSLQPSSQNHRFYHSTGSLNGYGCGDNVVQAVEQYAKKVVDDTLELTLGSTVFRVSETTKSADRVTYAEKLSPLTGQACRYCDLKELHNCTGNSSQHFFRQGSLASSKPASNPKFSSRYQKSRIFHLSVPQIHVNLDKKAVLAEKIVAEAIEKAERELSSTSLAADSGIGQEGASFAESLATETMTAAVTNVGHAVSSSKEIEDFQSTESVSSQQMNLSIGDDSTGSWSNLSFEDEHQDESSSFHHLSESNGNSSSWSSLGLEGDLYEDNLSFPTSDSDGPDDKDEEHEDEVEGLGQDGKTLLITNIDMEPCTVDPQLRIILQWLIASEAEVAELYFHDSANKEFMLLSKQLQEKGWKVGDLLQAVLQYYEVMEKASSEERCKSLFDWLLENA
inactive: ibrutinib 0.032 | [1] -0.111 | ralimetinib 0.058 | [2] -0.068 | [3] 0.054 | [4] 0.065 | [5] -0.015 | [6] -0.002 | [7] 0.003 | [8] 0.085 | vemurafenib -0.272 | [9] -0.029 | barasertib 0.082 | [10] 0.051 | volasertib 0.038 | [11] -0.055 | [12] 0.044 | [13] -0.024 | saracatinib 0.028 | sotrastaurin -0.103

ANXA5 (UniProt P08758)
Chain of UniProt P08758 (P08758 whole entry, looked up): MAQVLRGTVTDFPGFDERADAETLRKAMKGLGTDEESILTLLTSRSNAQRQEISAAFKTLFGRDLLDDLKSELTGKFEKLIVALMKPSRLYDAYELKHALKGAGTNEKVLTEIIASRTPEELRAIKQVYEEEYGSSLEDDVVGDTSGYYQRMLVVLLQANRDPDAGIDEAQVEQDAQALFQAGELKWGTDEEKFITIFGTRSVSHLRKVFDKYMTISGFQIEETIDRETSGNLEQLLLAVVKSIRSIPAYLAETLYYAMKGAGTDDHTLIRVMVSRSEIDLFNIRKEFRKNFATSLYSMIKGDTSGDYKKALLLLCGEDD
inactive: ibrutinib -0.009 | [1] -0.005 | ralimetinib 0.014 | [2] 0.038 | [3] -0.026 | [4] 0.007 | [5] 0.032 | [6] -0.024 | [7] 0 | [8] 0.005 | vemurafenib -0.034 | [9] -0.011 | barasertib 0.003 | [10] -0.073 | volasertib -0.001 | [11] 0.059 | [12] 0.022 | [13] -0.064 | saracatinib -0.008 | sotrastaurin 0.024

ACTG1 (UniProt I3L4N8)
active: [5] -0.677
inactive: ibrutinib 0.191 | [1] 0.053 | ralimetinib -0.019 | [2] 0.065 | [3] -0.184 | [4] 0.038 | [6] -0.181 | [7] -0.006 | [8] 0.033 | vemurafenib 0.131 | [9] -0.062 | barasertib 0.218 | [10] -0.208 | volasertib -0.006 | [11] -0.384 | [12] 0.94 | [13] -0.091 | saracatinib -0.002 | sotrastaurin 0.001

ACTBL2 (UniProt Q562R1)
Chain of UniProt Q562R1 (Q562R1 whole entry, looked up): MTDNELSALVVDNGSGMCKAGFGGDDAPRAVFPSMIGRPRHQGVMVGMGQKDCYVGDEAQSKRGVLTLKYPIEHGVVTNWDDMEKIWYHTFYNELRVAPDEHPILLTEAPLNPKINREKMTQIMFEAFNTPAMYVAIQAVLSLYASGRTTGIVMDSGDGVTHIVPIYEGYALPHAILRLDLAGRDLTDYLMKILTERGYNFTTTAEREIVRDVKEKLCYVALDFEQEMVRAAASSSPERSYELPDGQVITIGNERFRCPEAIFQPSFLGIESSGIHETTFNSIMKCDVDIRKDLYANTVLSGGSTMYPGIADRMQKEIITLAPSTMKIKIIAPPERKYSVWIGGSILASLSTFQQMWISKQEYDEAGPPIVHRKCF
inactive: ibrutinib 0.001 | [1] -0.016 | ralimetinib 0.006 | [2] 0.082 | [3] -0.034 | [4] 0.086 | [5] 0.069 | [6] -0.043 | [7] 0.017 | [8] 0.123 | vemurafenib -0.097 | [9] 0.089 | barasertib -0.117 | [10] 0.098 | volasertib -0.166 | [11] 0.105 | [12] 0.417 | [13] -0.023 | saracatinib -0.108 | sotrastaurin 0.049

ANKRD54 (UniProt Q6NXT1)
Chain of UniProt Q6NXT1 (Q6NXT1 whole entry, looked up): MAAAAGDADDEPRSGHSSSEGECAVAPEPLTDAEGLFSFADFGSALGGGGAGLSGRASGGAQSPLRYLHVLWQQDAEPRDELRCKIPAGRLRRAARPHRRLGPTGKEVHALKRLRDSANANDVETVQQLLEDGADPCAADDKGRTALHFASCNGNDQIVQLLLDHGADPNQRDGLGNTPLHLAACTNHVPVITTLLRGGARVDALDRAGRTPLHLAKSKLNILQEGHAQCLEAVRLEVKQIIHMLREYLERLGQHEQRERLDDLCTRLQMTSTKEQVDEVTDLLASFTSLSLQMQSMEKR
inactive: ibrutinib -0.054 | [1] -0.002 | ralimetinib 0.063 | [2] -0.006 | [3] 0.044 | [4] 0.003 | [5] 0.001 | [6] -0.006 | [7] 0.01 | [8] -0.023 | vemurafenib -0.031 | [9] 0.053 | barasertib -0.026 | [10] 0.021 | volasertib 0.006 | [11] -0.005 | [12] 0.004 | [13] 0.011 | saracatinib -0.004 | sotrastaurin 0.001

ABHD17B (UniProt Q5VST6)
inactive: ibrutinib 0.067 | [1] -0.031 | ralimetinib -0.053 | [2] -0.037 | [3] -0.036 | [4] -0.076 | [5] 0.001 | [6] 0.013 | [7] 0.127 | [8] 0.018 | vemurafenib 0.051 | [9] -0.002 | barasertib -0.073 | [10] 0.234 | volasertib 0.094 | [11] -0.034 | [12] 0.08 | [13] 0.054 | saracatinib 0.092 | sotrastaurin -0.002

ACIN1 (UniProt E7EQT4)
inactive: ibrutinib 0.049 | [1] -0.033 | ralimetinib 0.123 | [2] -0.052 | [3] 0.028 | [4] -0.017 | [5] -0.052 | [6] 0.094 | [7] -0.03 | [8] -0.002 | vemurafenib -0.057 | [9] 0.026 | barasertib -0.021 | [10] -0.011 | volasertib 0.045 | [11] 0.048 | [12] -0.321 | [13] 0.127 | saracatinib -0.016 | sotrastaurin 0.047
